PubChem BioAssay (Tox21)
Records with an inconclusive call do not appear. A call without a number means that no potency is given here. Calls of active or inactive are those of the source. Calls follow the shape of the full dose curve.

The compounds below were run against Muscarinic acetylcholine receptor M1 (Homo sapiens) (UniProt P11229) (assay: Cholinergic receptor muscarinic 1 (CHRM1) small molecule antagonists, cell-based qHTS assay (AID 1963588; also: nearly all actives have a fitted effect of over 40% in size)). Conditions: CHRM1-CHO antagonist mode, calcium flux fluorescence; series mostly up to 61.5 µM.
Text: National Center for Advancing Translational Sciences [NCATS]
Division of Preclinical Innovation [DPI]
U.S. Environmental Protection Agency [EPA]
National Institutes of Environmental Health Sciences [NIEHS]
National Toxicology Program [NTP]
U.S. Food and Drug Administration [FDA]
The CHRM1 is a muscarinic receptor. This receptor plays a crucial role in learning and memory processes and has long been identified as a promising therapeutic target for the improvement of cognitive decline in Alzheimer's disease (AD). The CHRM1-CHO cell line stably expressing human muscarinic acetylcholine receptor M1 (CHRM1) can be used for screening agonists and antagonists of interactions between CHRM1 and its ligands. The CHRM1-CHO Calcium Flux Assay is a homogeneous fluorescence-based assay for detecting the intracellular calcium level using FDSS kinetic plate reader system.
Tox21 Assay Protocol Summary:
CHRM1-CHO cells were dispensed at 1000 cells/3uL/well in 1536-well black-clear bottom plates using a Multidrop Dispenser. After the assay plates were incubated at a 37 C/5% CO2 incubator for 18 h, 3 uL of Dye Loading Buffer was transferred to the assay plate by a Flying Reagent Dispenser. The assay plates were incubated at 37 C for 1h. For antagonist mode, 23 nL of compounds dissolved in DMSO, positive controls or DMSO only was transferred to the assay plate by a pin tool. After 5 min incubation at room temperature, 1.5 uL of acetylcholine at 50nM was added to each well. The fluorescence intensity in the plates was measured using FDSS 7000EX kinetic plate reader for 3 min at 1 sec intervals. Each test compound was measured at 15 concentrations in three independent runs.
Potency is read from the fitted curve at half-maximal effect.

Chain of Muscarinic acetylcholine receptor M1 (Homo sapiens) (P11229 whole entry, looked up): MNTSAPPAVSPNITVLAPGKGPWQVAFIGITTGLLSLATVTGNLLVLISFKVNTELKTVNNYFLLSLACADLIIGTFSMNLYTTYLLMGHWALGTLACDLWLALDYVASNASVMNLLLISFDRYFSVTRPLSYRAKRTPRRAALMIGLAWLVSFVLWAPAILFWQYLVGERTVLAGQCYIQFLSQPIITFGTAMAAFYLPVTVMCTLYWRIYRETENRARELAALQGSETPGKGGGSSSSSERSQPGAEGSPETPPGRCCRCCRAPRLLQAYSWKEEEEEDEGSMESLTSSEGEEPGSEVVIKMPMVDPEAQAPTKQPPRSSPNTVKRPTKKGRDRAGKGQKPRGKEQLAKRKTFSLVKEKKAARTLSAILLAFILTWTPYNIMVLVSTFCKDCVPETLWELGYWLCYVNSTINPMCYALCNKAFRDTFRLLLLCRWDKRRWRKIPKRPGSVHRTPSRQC

Structure (SMILES) | Potency | activity, negative = inhibition
CCCCCc1cccc(=O)o1 | inactive | –
COC(=O)c1c(Cl)c(Cl)c(C(=O)OC)c(Cl)c1Cl | inactive | –
Cc1[nH]cnc1-c1ccc(Cl)cc1 | inactive | –
CC(=O)OCc1ccccc1 | inactive | –
CCCCN(CCO)CCO | inactive | –
CCO[Si](C)(C)OCC | inactive | –
CS(C)(=O)=O | inactive | –
CO[Si](CCCNCCC[Si](OC)(OC)OC)(OC)OC | inactive | –
CCC(C)c1ccccc1 (stereo not given) | inactive | –
CC(O)CCCCn1c(=O)c2c(ncn2C)n(C)c1=O (stereo not given) | inactive | –
O=C1CCC(=O)N1 | inactive | –
O=C(O)CC(=O)O | inactive | –
CC(C)CCCCCOC(=O)CS | inactive | –
Cc1cccc(C)c1[N+](=O)[O-] | inactive | –
CCOc1ccc(Cc2nccc3cc(OCC)c(OCC)cc23)cc1OCC | inactive | –
O=c1[nH]c2ccc(Cl)cc2o1 | inactive | –
CC1=CC[C@@H]2C[C@H]1C2(C)C | – | -2.89% [at 12.6 µM] (inactive)
O=S(=O)(O)c1cccc2c(S(=O)(=O)O)cccc12 | inactive | –
CN(C(=O)c1c(O)c2ccccc2n(C)c1=O)c1ccccc1 | inactive | –
CCCCCCCC(=O)OCCCCCC | inactive | –

Structure (SMILES) | Potency | activity, negative = inhibition
C=C(C)C(=O)OCCNC(C)(C)C | inactive | –
O=C1CC2CC1C1CCCC21 (stereo not given) | inactive | –
C=CC(=O)CCCCC | inactive | –
COC(=O)Cc1cccc2ccccc12 | inactive | –
COc1ccc(N)c(C)c1 | inactive | –
CC1COc2ccccc2N1C(=O)C(Cl)Cl (stereo not given) | inactive | –
CCCCCCCCS(=O)(=O)Cl | inactive | –
COc1cccc(OC)c1O | inactive | –
Cc1ccccc1OCC(O)CO (stereo not given) | inactive | –
CCCC[C@H]1CN(CC2CCOCC2)C(=O)OC12CCN(C1(C)CCN(C(=O)c3c(C)ncnc3C)CC1)CC2 | inactive | –
C=CCCCCCCCCCCCC | inactive | –
Nc1ccc(Oc2ccc(Cl)cc2)cc1 | inactive | –
Cc1ccc2c(ccc3ccccc32)c1 | inactive | –
c1ccc2c(c1)Oc1ccccc1S2 | inactive | –
NC(=O)c1cccc([N+](=O)[O-])c1 | inactive | –
O=C(O)C(=O)Nc1cccc(-c2nn[nH]n2)c1 | inactive | –
O=C(O)/C=C/C(=O)O | inactive | –
CC(C)N=C(N)/N=C(\N)Nc1ccc(Cl)cc1 | 0.729 µM (active) | –
NCc1cccc(CN)c1 | 42.1 µM (active) | –
OC/C=C/CO | inactive | –
